The source made the active and inactive calls.

This assay deals with Luciferin 4-monooxygenase (Photinus pyralis) (UniProt P08659). The assay can be described thus: firefly luciferase enzyme inhibitors, primary screen, biochemical, luminescence, purified enzyme, 2006 set (AID 1141).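 Note: cell-free assay with purified firefly luciferase at 100 ng per well in PBS; test concentration not given here.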 The conditions noted are these: SteadyGlo luminescence, 30 min, higher = more signal, called active from +8 up or from −8 down.
Luciferin 4-monooxygenase (Photinus pyralis), sequence (P08659 whole entry, looked up): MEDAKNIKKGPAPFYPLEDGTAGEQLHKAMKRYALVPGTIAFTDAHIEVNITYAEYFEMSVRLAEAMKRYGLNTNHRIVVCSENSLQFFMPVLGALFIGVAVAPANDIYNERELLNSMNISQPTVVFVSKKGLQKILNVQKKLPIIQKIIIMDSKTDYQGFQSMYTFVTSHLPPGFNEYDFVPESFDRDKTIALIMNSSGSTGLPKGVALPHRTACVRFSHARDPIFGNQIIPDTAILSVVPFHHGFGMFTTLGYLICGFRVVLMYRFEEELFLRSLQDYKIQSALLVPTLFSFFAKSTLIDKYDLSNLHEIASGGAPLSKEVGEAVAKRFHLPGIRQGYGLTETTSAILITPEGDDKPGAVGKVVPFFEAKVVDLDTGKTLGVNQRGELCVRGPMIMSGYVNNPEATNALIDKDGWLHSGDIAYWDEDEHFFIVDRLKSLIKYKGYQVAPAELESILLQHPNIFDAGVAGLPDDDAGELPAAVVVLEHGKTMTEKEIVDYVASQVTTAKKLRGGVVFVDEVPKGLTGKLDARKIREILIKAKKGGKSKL
Turning to `O=[N+]([O-])c1ccc(C[n+]2ccc3ccc(O)cc3c2)o1`, the z-score was -2 (inactive).
Take `O=C1O[C@@H](c2ccccc2)[C@@H](c2ccccc2)N2[C@@H](c3ccccc3OCCO)[C@]3(C(=O)Nc4ccc(C#CC5=CCCCC5)cc43)[C@@H](C(=O)O)[C@H]12`: the z-score was -5.86 (inactive).
Turning to `CCC#CCN(Cc1ccccc1Br)[C@H](/C=C/c1ccccc1)[C@@H](O)Cc1ccccc1`, the z-score is -0.686 (inactive).
The figure for `COCCOC(=O)N1C(=O)[C@@]2(c3cc(C#CC4(O)CCCCCC4)ccc31)[C@H](C(=O)N1CCCCCCC1)[C@H]1C(=O)O[C@H](c3ccccc3)[C@H](c3ccccc3)N1[C@@H]2c1ccc(O)cc1` is -1.27 (inactive).
The figure for `C[N+](C)(C)CCCCNC(=O)[C@@H]1C[C@@H]2C(=O)N3CCC[C@H]3C(=O)N2[C@@H]1c1cccc(OCCO)c1` is -1.23 (inactive).
Consider `C=CCN1C(=O)[C@]2(O[C@H](CCn3cc(CCO)nn3)[C@@H]([Si](C)(C)c3ccc(OC)cc3)[C@@H]2C)c2cc(NC(=O)c3ccc(OC)cc3)ccc21`, for which the z-score is -2.28 (inactive).
As for `CO[C@H]1COC(=O)[C@@H](Cc2ccccc2)NC(=O)[C@@H](C)COC(=O)CC=C[C@@H]1C`, the z-score is -1.16 (inactive).
With `O=C1C2C=CC(C(O)c3ccccc3)N(n3cnnc3)C2C(=O)N1Cc1ccccc1` (stereo unspecified), the z-score is -1.55 (inactive).
Take `C=C(COC)/C(=C/C[C@@H](OC(=O)c1ccncc1)c1ccc(OCCO)cc1)c1cc(C(=O)OC)ccc1OC`: the z-score is -2.22 (inactive).
For `O=C1C[C@@](C(=O)NCCN2CCOCC2)(c2ccc([N+](=O)[O-])cc2)[C@@H](c2ccc(CO)cc2)N1C1CCCCC1` the value was -0.83 (inactive); for `COc1ccc(NN2C(C(O)c3cc(OC)c(OC)c(OC)c3)C=CC3C(=O)N(C4CCCCC4)C(=O)C32)cc1` (stereo unspecified), 0.582 (inactive); for `C=C(C)[C@@H]1CC=C(C(O)C2C=CC3C(=O)NC(=O)C3N2Nc2ccccn2)CC1` (stereo partly specified), -0.332 (inactive).
Regarding `O=C1OCCC/C=C\[C@H]2OC34C=CCN(CCN5CCOCC5)C(=O)[C@H]3N(CCCCCO)C(=O)[C@@H]4C12` (stereo partly specified), the z-score was 0.32 (inactive).
Regarding `NC(=O)NCC#Cc1ccc2c(c1)[C@]1(C(=O)N2)[C@H](C(N)=O)[C@H]2C(=O)O[C@H](c3ccccc3)[C@H](c3ccccc3)N2[C@@H]1c1ccccc1OCCO`, the z-score is 0.171 (inactive).
The figure for `COc1ccc([Si](C)(C)[C@H]2[C@H](CCO)O[C@@]3(C(=O)N(Cc4ccccc4)c4ccc(N5C(=O)c6cccc7cccc5c67)cc43)[C@@H]2C)cc1` is -1.84 (inactive).
For `CN(C)c1ccc(C(O)C2C=CC3C(=O)NC(=O)C3N2Nc2ccc(Cl)cc2Cl)cc1` (stereo unspecified) the value was -0.316 (inactive).
As to `COC(=O)C(CC#Cc1ccc2c(c1)[C@]1(C(=O)N2)[C@H](C(=O)N2CCCCCCC2)[C@H]2C(=O)O[C@H](c3ccccc3)[C@H](c3ccccc3)N2[C@@H]1c1ccc(O)cc1)C(=O)OC`, the z-score was -0.269 (inactive).
In the case of `C=CCNC(=O)[C@@H]1[C@H]2C(=O)O[C@H](c3ccccc3)[C@H](c3ccccc3)N2[C@H](c2ccc(OCCO)cc2)[C@@]12C(=O)N(C(=O)OCCOC)c1ccc(C#CC3(O)CCCCCC3)cc12`, the z-score is -2.35 (inactive).
The figure for `CC(C)[Si]1(C(C)C)O[C@@H](c2ccccc2)c2cc(C3CC3)nc(-c3ccc(Oc4ccccc4)cc3)c21` is -0.626 (inactive).
For `[N-]=[N+]=NCc1ccccc1C[C@]1(C(=O)N2CCCCC2)N=C(c2ccc(OCCCO)cc2)O[C@H]1c1ccccc1CN=[N+]=[N-]` the value was -1.02 (inactive); for `Cc1ccc(N2C(=O)c3ccccc3[C@@H](C(=O)NCC(F)(F)F)[C@@H]2c2ccc(CO)cc2)nc1`, -0.642 (inactive); for `CC(C)N1CC=CC23O[C@@H]4/C=C\CCCOC(=O)C4[C@H]2C(=O)N(CCO)[C@@H]3C1=O` (stereo partly specified), -1.68 (inactive).
The figure for `O=C(NCC(F)(F)F)[C@@H]1c2ccccc2C(=O)N(Cc2ccccc2Cl)[C@H]1c1ccc(CO)cc1` is -0.565 (inactive); for `C=CCNC(=O)[C@H]1[C@@H]2C(=O)O[C@@H](c3ccccc3)[C@@H](c3ccccc3)N2[C@@H](c2ccccc2OCCO)[C@]12C(=O)N(C(=O)OCCOC)c1ccc(C#CCC(C(=O)OC)C(=O)OC)cc12` it is -0.509 (inactive).
On to `C[C@@H]1C=CCC(=O)OC[C@H]2O[C@@H](C=C[C@@H]2O)[C@H](C)C=CCC(=O)OC[C@H]2O[C@H]1C=C[C@@H]2O`, for which the z-score is -0.304 (inactive).
The figure for `Cc1ccc(S[C@]2(C(=O)NCCN3CCOCC3)CC(=O)N(C3Cc4ccccc4C3)[C@@H]2c2ccc(CO)cc2I)cc1` is -0.83 (inactive); for `CC(C)CNC(=O)[C@@]1(C)c2ccccc2C(=O)N(Cc2ccc(OC(F)(F)F)cc2)[C@H]1c1ccc(CO)cc1` it is -1.22 (inactive).
In the case of `CO[C@H]1COC(=O)CC=C[C@@H](C)COC(=O)[C@@H](C)NC(=O)CC=C[C@@H]1C`, the z-score is -1.37 (inactive).
The figure for `C=C[C@H](OC)[C@@H](OC(=O)Nc1ccc(SC)cc1)c1ccc(O)c(F)c1` is -3.45 (inactive); for `[N-]=[N+]=NCc1ccccc1C[C@@]1(C(=O)N2CCOCC2)N=C(c2ccc(OCCCO)cc2)O[C@@H]1c1ccccc1N=[N+]=[N-]` it is -8.34 (active).
For `[N-]=[N+]=NCc1ccccc1C[C@@]1(C(=O)O)N=C(c2ccc(OCCCO)cc2)O[C@@H]1c1ccccc1N=[N+]=[N-]` the value was -8.1 (active); for `CSCC[C@@H]1NC(=O)CC=C[C@@H](C)COC(=O)[C@H](CCSC)NC(=O)CC=C[C@@H](C)COC1=O`, -0.731 (inactive); for `C=C(COC)/C(=C/C[C@@H](OC(C)=O)c1cccc(OCCO)c1)c1cc(C(=O)OC)ccc1OC`, -2.09 (inactive).
For the compound `CCOC(=O)C[C@H]1[C@H](OC(=O)c2cc3ccccc3oc2=O)[C@@H](NC(=O)C2CCCCC2)c2cc(OCCCO)ccc2N1C(=O)c1ccc2ccccc2n1`, the z-score is 0.777 (inactive).
For `C=C(COC)C(=O)CC[C@H](OC(=O)c1ccccc1-c1ccccc1C(=O)O)c1cccc(OCCO)c1` the value was -4.13 (inactive); for `C=CC[C@]1(C(=O)OC)N=C(c2ccc(OCCCO)cc2)O[C@H]1c1ccccc1CN=[N+]=[N-]`, -4.54 (inactive).
